We go through 9 compounds from PubChem BioAssay (EPA / NIEHS).

For test [1], the target named is Glucocorticoid receptor (Homo sapiens) (UniProt P04150). As to the kind of experiment: ATG_GR_TRANS: Attagene TRANS-FACTORIAL HepG2 Assay for human Glucocorticoid Receptor (GR) (AID 2282978; active means hit-call score of the fitted dose curve at least 0.9, where 1 is the maximum;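 further: activators score as hits since higher reporter transcript over DMSO is fitted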). Particulars: HepG2 Attagene TRANS GR reporter, mRNA transcription. A digest of the protocol: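 Reporter transcript levels, detected by fluorescence after RT-PCR and capillary electrophoresis, served as the endpoint. HepG2 cells bearing transfected GAL4-UAS reporters responsive to NR-GAL4 chimeras were incubated with compound 24 h; DMSO defined baseline.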

Test [2] deals with Transcriptional activator Myb (Homo sapiens) (UniProt P10242). The test is described as follows: ATG_Myb_CIS: Attagene CIS-FACTORIAL HepG2 Assay for human Myeloblastosis (Myb) Proto-Oncogene Transcription Factor (AID 2282986). Particulars: HepG2 Attagene CIS-FACTORIAL Myb reporter transcription; actives raise or lower the signal. A digest of the protocol:
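Transiently transfected HepG2 cells, treated 24 h. Reporter mRNA quantified by RT-PCR/capillary electrophoresis; bidirectional fit relative to DMSO.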

For test [3], the target named is Nuclear respiratory factor 1 (Homo sapiens) (UniProt Q16656). The test is described as follows: ATG_NRF1_CIS: Attagene CIS-FACTORIAL HepG2 Assay for human Nuclear Respiratory Factor 1 (NRF1) Orphan Gene (AID 2282987). The settings on record: HepG2 NRF1 cis-element reporter, Attagene multiplex; actives raise or lower the signal. A digest of the protocol:
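Cells (HepG2, transient MRTU transfection) are exposed to compound for 24 h, then RNA isolated and reporter mRNA amplified and fluorescently labelled. Fragments are separated by capillary electrophoresis; signal change is fitted bidirectionally relative to DMSO.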

Test [4] in a line: ATG_NFI_CIS: Attagene CIS-FACTORIAL HepG2 Assay for human Nuclear Factor I (NFI) (AID 2282989). The settings on record: HepG2 cis-regulatory reporter, NFI response element transcription; actives raise or lower the signal. A digest of the protocol:
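Transfected HepG2 liver cells, exposed 24 h, supplied total RNA for oligo(dT) reverse transcription and reporter-specific PCR. Labelled, HpaI-cut fragments were sized by capillary electrophoresis; DMSO set the baseline for bidirectional fitting.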

Test [5] deals with Myc proto-oncogene protein (Homo sapiens) (UniProt P01106). The test is described as follows: ATG_Myc_CIS: Attagene CIS-FACTORIAL HepG2 Assay for human Myelocytomatosis (Myc) Proto-Oncogene Transcription Factor (AID 2282990). Particulars: HepG2, Attagene cis-reporter transcription factor activity; actives raise or lower the signal. The procedure, abridged: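 HepG2 cells transiently transfected with multiple cis-promoter-driven reporter transcription units, so endogenous TF activity is read. After 24 h compound exposure, reporter mRNA was quantified by RT-PCR, 6-FAM labelling, HpaI digestion and capillary electrophoresis; bidirectional fit versus DMSO.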

Test [6] in a line: ATG_NRF2_ARE_CIS: Attagene CIS-FACTORIAL HepG2 Assay for human Nuclear Factor Erythroid 2 Related Factor 2 (NFR2) response to Antioxidant Response Elements (ARE) (AID 2282992). The settings on record: HepG2 Attagene ARE/NRF2 reporter, transcription factor activity; actives raise or lower the signal. The procedure, abridged: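 Using transiently transfected HepG2 cells exposed for 24 h, reporter mRNA levels were determined by RT-PCR with fluorescent primer extension and capillary electrophoresis, analysed for gain or loss of signal against DMSO.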

A short description of test [7]: ATG_Oct_MLP_CIS: Attagene CIS-FACTORIAL HepG2 Assay for human Octamer-Binding Transcription Factor (Oct) (AID 2282993). Particulars: HepG2 Attagene cis-factorial Oct reporter, mRNA; actives raise or lower the signal. The procedure, abridged: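 Using HepG2 cells bearing transfected cis-reporter constructs, mRNA induction was read after 24 h by fluorescent RT-PCR and capillary electrophoresis, with DMSO defining baseline for gain- or loss-of-signal fits.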

For test [8], the target named is Cellular tumor antigen p53 (Homo sapiens) (UniProt P04637). As to the kind of experiment: ATG_p53_CIS: Attagene CIS-FACTORIAL HepG2 Assay for human p53 Transcription Factor (AID 2282994). Particulars: HepG2 p53 cis-element reporter, Attagene mRNA; actives raise or lower the signal. The procedure, abridged:
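In HepG2 cells, reporter transcription units under cis-regulatory promoters were transiently introduced. Following 24 h treatment, RNA was processed to labelled, digested cDNA fragments read by capillary electrophoresis; fitting was bidirectional versus DMSO.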

Test [9] can be described thus: ATG_M_06_TRANS: Attagene TRANS-FACTORIAL HepG2 Assay for M06 Transcription Factor (Internal Marker) (AID 2282983; active means hit-call score of the fitted dose curve at least 0.9, where 1 is the maximum). Particulars: HepG2 Attagene TRANS M06 internal marker reporter. A digest of the protocol: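 mRNA levels of a reporter transcript, quantified as FAM fluorescence on capillary electrophoresis, served as readout. HepG2 cells expressing exogenous GAL4-chimera reporter constructs were exposed for 24 h. Gain of signal over DMSO was evaluated.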

Test [10] is described as follows: ATG_NF_kB_CIS: Attagene CIS-FACTORIAL HepG2 Assay for human Nuclear Factor Kappa B (NF-kB) (AID 2282991). Particulars: HepG2 Attagene cis-factorial NF-kB reporter mRNA; actives raise or lower the signal. A digest of the protocol:
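Measures mRNA induction of an NF-kB-responsive cis-element reporter in HepG2 cells transfected with multiple reporter units, sampled 24 h post-dosing; quantified by fluorescence after RT-PCR and capillary electrophoresis, fitted for activation or inhibition against DMSO.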

The target of test [11] is Bile acid receptor (Homo sapiens) (UniProt Q96RI1). As to the kind of experiment: ATG_FXR_TRANS: Attagene TRANS-FACTORIAL HepG2 Assay for Farnesoid X Receptor (FXR) (AID 2282979; active means hit-call score of the fitted dose curve at least 0.9, where 1 is the maximum;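 further: hits raise reporter mRNA above DMSO so AC50 marks FXR activation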). Particulars: HepG2 Attagene TRANS FXR-GAL4 reporter transcription. A digest of the protocol: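 HepG2 cells were transiently transfected with GAL4-UAS reporters driven by chimeric NR-Gal4 proteins and dosed for 24 h. Reporter mRNA was quantified by RT-PCR, fluorescent labelling, HpaI digestion and capillary electrophoresis, with gain of signal scored versus DMSO.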

Test [12] addresses Oxysterols receptor LXR-beta (Homo sapiens) (UniProt P55055). The test is described as follows: ATG_LXRb_TRANS: Attagene TRANS-FACTORIAL HepG2 Assay for human Liver X Receptor beta (LXRb) (AID 2282981; active means hit-call score of the fitted dose curve at least 0.9, where 1 is the maximum). Particulars: HepG2 Attagene TRANS GAL4-LXRb reporter, mRNA. The procedure, abridged:
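Measures induction of a Gal4-driven reporter transcript in HepG2 cells expressing an exogenous LXRb-Gal4 fusion. Cells are exposed to compound for 24 h before RNA isolation and RT-PCR with capillary electrophoresis detection.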

In test [13] the target is Hepatocyte nuclear factor 4-alpha (Homo sapiens) (UniProt P41235). As to the kind of experiment: ATG_HNF4a_TRANS: Attagene TRANS-FACTORIAL HepG2 Assay for human Hepatocyte Nuclear Factor 4 alpha (HNF4a) (AID 2282982; active means hit-call score of the fitted dose curve at least 0.9, where 1 is the maximum). The settings on record: HepG2 HNF4a transactivation reporter, mRNA readout. The procedure, abridged: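 In this trans-factorial format, a chimeric HNF4a-GAL4 fusion drives a GAL4-UAS reporter in transfected HepG2 liver cells. After 24 h treatment, reporter mRNA induction is measured by RT-PCR with capillary electrophoresis, relative to DMSO.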

The nature of test [14]: ATG_M_32_TRANS: Attagene TRANS-FACTORIAL HepG2 Assay for M32 Transcription Factor (Internal Marker) (AID 2282984; active means hit-call score of the fitted dose curve at least 0.9, where 1 is the maximum;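 further: transcript level of a background control reporter unit measured by RT-PCR and capillary electrophoresis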). Particulars: HepG2 Attagene TRANS M32 internal marker reporter. The procedure, abridged:
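After 24 h dosing of transfected HepG2 cells, total RNA was reverse-transcribed, reporter sequences PCR-amplified, 6-FAM labelled by primer extension and HpaI-digested before capillary electrophoresis. Signal increase over DMSO was fitted.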

Test [15] is described as follows: BSK_3C_TissueFactor: BioMAP Diversity Plus: 3C Assay for Tissue Factor Biomarker Activity (AID 2282997). The settings on record: BioMAP 3C HUVEC, tissue factor biomarker readout; actives raise or lower the signal. A digest of the protocol: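 Tissue Factor measured by ELISA, 24 h after treatment of primary HUVEC in the BioMAP 3C setting.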
Test [16] can be described thus: BSK_3C_uPAR: BioMAP Diversity Plus: 3C Assay for Urokinase-type plasminogen activator receptor (uPAR) Biomarker Activity (AID 2282998). The settings on record: BioMAP 3C HUVEC, uPAR biomarker ELISA; actives raise or lower the signal. A digest of the protocol: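 In this endothelial cell-based assay, human umbilical vein primary cells were treated with chemicals and harvested at 24 h. uPAR was quantified using ELISA, with gains or losses fitted relative to DMSO controls.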

The target of test [17] is Oxysterols receptor LXR-alpha (Homo sapiens) (UniProt Q13133). As to the kind of experiment: ATG_LXRa_TRANS: Attagene TRANS-FACTORIAL HepG2 Assay for human Liver X Receptor alpha (LXRa) (AID 2282980; active means hit-call score of the fitted dose curve at least 0.9, where 1 is the maximum). Particulars: HepG2 Attagene TRANS reporter, LXRa transactivation. The procedure, abridged:
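HepG2 cells transiently transfected with GAL4-UAS reporter units for chimeric NR-Gal4 proteins, exposed to chemicals for 24 h. Reporter mRNA quantified by RT-PCR and capillary electrophoresis; gain of signal fitted relative to DMSO.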

In test [18] the target is Nuclear receptor subfamily 4 group A member 2 (Homo sapiens) (UniProt P43354). The test is described as follows: ATG_NURR1_TRANS: Attagene TRANS-FACTORIAL HepG2 Assay for human Nuclear Receptor Related Protein 1 (NURR1) (AID 2282985; active means hit-call score of the fitted dose curve at least 0.9, where 1 is the maximum). The settings on record: HepG2 Attagene TRANS reporter, mRNA readout. A digest of the protocol:
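Chimeric NR-Gal4 fusion activity measured in HepG2 after 24 h treatment. Reporter transcripts detected by RT-PCR and capillary electrophoresis fluorescence; positive-direction curve fitting against DMSO.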

Results filed as inconclusive are left out. Activity calls are given as the source filed them. How the source made its calls, unless noted: active means hit-call score of the fitted dose curve at least 0.9, where 1 is the maximum; inactive means score below 0.9.

Bile acid receptor (Homo sapiens), sequence (Q96RI1 whole entry, looked up, the tested form may be a part): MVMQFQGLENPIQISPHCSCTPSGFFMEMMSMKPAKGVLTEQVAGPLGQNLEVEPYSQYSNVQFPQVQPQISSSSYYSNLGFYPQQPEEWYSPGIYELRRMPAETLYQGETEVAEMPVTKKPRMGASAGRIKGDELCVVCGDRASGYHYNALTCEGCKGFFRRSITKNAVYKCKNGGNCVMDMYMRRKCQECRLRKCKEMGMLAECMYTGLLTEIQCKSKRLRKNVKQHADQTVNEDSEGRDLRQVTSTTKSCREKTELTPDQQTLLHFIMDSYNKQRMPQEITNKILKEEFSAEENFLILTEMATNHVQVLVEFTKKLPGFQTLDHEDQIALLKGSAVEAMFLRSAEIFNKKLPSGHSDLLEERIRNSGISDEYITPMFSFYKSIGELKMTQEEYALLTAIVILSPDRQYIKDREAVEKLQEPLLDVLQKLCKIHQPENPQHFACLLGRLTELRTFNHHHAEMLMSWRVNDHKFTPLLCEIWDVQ
Myc proto-oncogene protein (Homo sapiens), sequence (P01106 whole entry, looked up): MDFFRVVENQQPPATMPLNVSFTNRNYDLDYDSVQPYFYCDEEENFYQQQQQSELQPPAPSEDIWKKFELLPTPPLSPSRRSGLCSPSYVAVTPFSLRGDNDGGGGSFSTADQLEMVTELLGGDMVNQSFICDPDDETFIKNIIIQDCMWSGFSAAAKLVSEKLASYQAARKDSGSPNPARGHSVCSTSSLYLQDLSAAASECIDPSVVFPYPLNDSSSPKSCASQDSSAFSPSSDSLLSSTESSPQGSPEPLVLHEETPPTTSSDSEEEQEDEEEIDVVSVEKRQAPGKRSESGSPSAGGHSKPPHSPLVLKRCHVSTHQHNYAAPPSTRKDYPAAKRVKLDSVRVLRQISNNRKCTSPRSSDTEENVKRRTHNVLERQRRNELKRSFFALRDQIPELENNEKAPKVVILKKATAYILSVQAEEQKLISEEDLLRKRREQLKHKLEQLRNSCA
Oxysterols receptor LXR-beta (Homo sapiens), sequence (P55055 whole entry, looked up, the tested form may be a part): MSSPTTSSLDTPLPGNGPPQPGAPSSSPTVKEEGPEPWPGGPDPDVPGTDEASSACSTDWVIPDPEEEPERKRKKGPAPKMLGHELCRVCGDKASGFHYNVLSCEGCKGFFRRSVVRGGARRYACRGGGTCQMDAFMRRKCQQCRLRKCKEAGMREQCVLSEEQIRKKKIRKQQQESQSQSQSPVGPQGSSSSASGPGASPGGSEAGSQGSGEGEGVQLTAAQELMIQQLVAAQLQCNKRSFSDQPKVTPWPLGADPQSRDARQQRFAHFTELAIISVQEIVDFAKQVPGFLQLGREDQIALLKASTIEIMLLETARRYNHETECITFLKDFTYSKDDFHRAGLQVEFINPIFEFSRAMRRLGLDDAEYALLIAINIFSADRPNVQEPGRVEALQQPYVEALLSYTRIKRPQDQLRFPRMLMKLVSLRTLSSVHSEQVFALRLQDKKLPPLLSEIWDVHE
Glucocorticoid receptor (Homo sapiens), sequence (P04150 whole entry, looked up, the tested form may be a part): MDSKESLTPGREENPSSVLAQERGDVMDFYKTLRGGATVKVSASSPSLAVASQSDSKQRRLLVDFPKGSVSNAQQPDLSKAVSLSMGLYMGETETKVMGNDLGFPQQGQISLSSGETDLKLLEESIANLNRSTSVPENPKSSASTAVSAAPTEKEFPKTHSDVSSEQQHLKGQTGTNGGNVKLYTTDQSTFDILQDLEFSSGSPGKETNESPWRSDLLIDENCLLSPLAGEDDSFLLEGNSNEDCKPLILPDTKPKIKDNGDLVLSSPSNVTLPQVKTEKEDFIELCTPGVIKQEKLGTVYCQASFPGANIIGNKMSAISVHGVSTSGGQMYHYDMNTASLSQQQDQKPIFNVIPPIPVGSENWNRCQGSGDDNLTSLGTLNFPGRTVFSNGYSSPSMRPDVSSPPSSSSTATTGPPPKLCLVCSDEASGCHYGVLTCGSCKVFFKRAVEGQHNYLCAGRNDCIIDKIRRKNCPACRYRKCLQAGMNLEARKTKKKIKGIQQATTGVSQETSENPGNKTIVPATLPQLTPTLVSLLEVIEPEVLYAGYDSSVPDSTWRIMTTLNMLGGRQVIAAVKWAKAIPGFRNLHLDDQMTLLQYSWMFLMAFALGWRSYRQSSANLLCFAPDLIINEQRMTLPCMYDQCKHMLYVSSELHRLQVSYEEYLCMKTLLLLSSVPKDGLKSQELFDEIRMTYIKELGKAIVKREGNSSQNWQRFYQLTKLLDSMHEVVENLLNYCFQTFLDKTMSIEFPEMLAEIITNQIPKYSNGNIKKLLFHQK
Hepatocyte nuclear factor 4-alpha (Homo sapiens), sequence (P41235 whole entry, looked up, the tested form may be a part): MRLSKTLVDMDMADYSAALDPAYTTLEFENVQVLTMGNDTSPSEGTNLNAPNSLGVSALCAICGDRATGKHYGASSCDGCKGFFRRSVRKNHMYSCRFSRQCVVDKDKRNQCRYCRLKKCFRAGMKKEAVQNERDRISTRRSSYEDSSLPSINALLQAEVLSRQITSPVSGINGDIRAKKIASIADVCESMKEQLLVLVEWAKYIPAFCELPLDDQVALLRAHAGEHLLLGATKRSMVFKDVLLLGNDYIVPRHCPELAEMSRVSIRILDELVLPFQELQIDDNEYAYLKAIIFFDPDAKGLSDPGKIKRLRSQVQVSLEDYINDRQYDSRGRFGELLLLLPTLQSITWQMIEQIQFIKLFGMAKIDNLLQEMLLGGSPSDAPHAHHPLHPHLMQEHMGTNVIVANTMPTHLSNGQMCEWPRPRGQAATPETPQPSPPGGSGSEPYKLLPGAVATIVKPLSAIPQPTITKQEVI
Nuclear respiratory factor 1 (Homo sapiens), sequence (Q16656 whole entry, looked up, the tested form may be a part): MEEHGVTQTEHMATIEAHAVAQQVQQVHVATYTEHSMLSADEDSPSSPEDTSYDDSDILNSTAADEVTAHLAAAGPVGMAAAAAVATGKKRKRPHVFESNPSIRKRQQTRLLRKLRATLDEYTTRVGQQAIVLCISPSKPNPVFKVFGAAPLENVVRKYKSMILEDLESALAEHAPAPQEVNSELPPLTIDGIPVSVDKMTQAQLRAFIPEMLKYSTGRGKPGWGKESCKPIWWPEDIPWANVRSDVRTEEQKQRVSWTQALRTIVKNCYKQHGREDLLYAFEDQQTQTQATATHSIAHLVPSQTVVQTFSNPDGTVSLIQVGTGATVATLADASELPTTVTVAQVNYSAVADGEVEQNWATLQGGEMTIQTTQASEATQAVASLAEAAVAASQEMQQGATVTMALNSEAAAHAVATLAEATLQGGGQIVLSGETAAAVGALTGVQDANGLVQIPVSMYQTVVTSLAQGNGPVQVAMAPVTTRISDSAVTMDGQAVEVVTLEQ
Transcriptional activator Myb (Homo sapiens), sequence (P10242 whole entry, looked up): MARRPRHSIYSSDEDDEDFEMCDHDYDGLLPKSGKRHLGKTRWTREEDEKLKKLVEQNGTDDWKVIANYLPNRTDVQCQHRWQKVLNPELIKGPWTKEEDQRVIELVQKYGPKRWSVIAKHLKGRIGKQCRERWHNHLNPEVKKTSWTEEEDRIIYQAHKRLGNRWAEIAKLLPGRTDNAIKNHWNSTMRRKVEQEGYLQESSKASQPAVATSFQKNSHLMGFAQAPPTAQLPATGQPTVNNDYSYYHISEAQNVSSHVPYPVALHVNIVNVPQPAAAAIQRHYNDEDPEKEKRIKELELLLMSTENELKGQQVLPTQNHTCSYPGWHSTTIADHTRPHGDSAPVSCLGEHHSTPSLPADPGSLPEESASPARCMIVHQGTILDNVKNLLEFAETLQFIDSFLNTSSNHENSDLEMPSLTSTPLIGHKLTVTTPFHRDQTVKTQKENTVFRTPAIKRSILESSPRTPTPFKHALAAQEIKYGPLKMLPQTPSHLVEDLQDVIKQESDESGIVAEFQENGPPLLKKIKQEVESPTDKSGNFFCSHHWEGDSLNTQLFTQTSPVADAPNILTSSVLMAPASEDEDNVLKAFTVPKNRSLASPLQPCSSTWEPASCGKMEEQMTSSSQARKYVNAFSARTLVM
Cellular tumor antigen p53 (Homo sapiens), sequence (P04637 whole entry, looked up, the tested form may be a part): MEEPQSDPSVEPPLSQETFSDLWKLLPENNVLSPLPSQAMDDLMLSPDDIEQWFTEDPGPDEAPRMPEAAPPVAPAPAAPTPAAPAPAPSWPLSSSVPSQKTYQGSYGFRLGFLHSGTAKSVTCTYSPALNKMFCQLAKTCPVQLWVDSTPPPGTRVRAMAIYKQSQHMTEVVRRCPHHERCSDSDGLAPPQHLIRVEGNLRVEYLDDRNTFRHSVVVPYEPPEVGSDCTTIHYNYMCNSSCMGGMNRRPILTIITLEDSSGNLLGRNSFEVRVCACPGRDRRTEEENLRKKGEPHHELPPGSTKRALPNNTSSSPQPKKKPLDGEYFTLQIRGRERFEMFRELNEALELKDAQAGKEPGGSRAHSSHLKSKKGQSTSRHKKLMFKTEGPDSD
Oxysterols receptor LXR-alpha (Homo sapiens), sequence (Q13133 whole entry, looked up, the tested form may be a part): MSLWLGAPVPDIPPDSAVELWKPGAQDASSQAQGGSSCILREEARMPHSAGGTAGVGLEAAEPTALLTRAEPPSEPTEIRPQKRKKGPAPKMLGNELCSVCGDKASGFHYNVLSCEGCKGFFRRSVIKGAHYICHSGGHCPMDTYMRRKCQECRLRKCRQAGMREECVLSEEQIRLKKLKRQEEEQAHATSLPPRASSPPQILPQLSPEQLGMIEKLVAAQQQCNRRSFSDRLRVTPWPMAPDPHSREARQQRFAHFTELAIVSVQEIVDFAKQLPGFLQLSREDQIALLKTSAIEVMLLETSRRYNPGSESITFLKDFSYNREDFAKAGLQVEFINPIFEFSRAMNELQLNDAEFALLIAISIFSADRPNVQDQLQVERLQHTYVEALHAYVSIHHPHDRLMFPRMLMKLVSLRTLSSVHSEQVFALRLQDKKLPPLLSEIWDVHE

Turning to `C=Cc1cccc(C)c1`, the call in [1], in [2], in [3], in test [4], in [5] and in test [6] was inactive. In addition, the call in test [7] and in test [8] was inactive.

Take `Cc1c(Cl)cccc1Cl`: the result in [1], in test [9], in test [2], in test [3], in test [4] and in [5] was inactive. Also, the outcome in test [10], in test [6] and in [7] was inactive.

For the compound `Cc1ccc([N+](=O)[O-])cc1N`, the compound was classed as inactive in test [11], in test [12], in test [13], in [9], in test [14] and in [2]. Moreover, the compound was called inactive in [3], in test [4], in test [5], in test [6], in [7] and in test [8]. Further, the result in [15] and in test [16] was inactive.

As to `O=C(Oc1ccccc1)c1ccccc1C(=O)Oc1ccccc1`, the compound was called inactive in test [1], in test [13], in test [14], in [2], in test [3] and in [4]. Besides, the compound was called inactive in test [5], in test [7], in [8], in test [15] and in [16]. Besides, the AC50 in test [6] was 30.7 µM (active).

Consider `CCOC(=O)C1=NOC(c2ccccc2)(c2ccccc2)C1`, for which the compound was classed as inactive in test [11], in test [12], in test [9], in test [14], in test [2] and in test [3]. The result in test [4], in test [5], in test [7], in test [8], in test [15] and in test [16] was inactive. Moreover, the AC50 in [6] is 65.1 µM (active).

In the case of `CO[Si](CCCS)(OC)OC`, the compound was called inactive in test [1], in test [13], in test [14], in test [2], in test [3] and in [4]. The compound was classed as inactive in test [5], in test [10], in test [6], in [7] and in [8].

On to `CCCCCCCCCCCCCc1ccccc1`, for which the compound was classed as inactive in test [11], in test [12], in [13], in test [14], in test [2] and in [3]. For the same compound, the compound was classed as inactive in test [4], in [5], in [10], in test [7] and in test [8].

In the case of `C1CCSC1`, the compound was classed as inactive in test [11], in test [17], in test [12], in test [13], in test [9] and in [14]. The compound was called inactive in [2], in [3], in test [4], in test [5], in test [10] and in [6]. Moreover, in test [8], the outcome was inactive.

Regarding `CC(C)C(=O)OCCc1ccccc1`, the call in [11], in [17], in [12], in test [9], in test [14] and in [18] was inactive. In addition, the compound was called inactive in [2], in [3], in [4], in test [5], in test [10] and in test [6]. The result in test [7], in [15] and in test [16] was inactive.
